Compound activity as filed in PubChem BioAssay.
Rows were chosen to be rich in hits. Some 1.1% of all compounds tested hit in one or more screens of this group.
GRP78 ERSR act = inducers of ER stress response in human glioma cells; U87-MG GRP78 promoter luciferase reporter, 16 h; 420,000 compounds, 0.02% hits; Potency, µM, without a hit: at the highest dose activation, usual class: activators; further: series mostly up to about 76 µM; % of control where 0% means no effect; nearly all actives have a fitted effect of over 35% in size
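Stably transfected U87-MG glioma cells carrying a GRP78-based luciferase sensor; 16 h compound incubation. Luminescence end-point read 10 min after Bright-Glo addition at room temperature.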
12-LOX inh = blocks human arachidonate 12S-lipoxygenase | purified 12hLO, xylenol orange hydroperoxide absorbance | Potency, µM (series often up to 108 µM), for the others: top-dose activity change, negative = inhibition, most hits filed as inhibitors | 580,000 compounds, 1.1% hits | AID 1671190; further: on the % scale 0 is the no-effect control and ±100 the full control effect
Target sequence (P18054 whole entry, looked up): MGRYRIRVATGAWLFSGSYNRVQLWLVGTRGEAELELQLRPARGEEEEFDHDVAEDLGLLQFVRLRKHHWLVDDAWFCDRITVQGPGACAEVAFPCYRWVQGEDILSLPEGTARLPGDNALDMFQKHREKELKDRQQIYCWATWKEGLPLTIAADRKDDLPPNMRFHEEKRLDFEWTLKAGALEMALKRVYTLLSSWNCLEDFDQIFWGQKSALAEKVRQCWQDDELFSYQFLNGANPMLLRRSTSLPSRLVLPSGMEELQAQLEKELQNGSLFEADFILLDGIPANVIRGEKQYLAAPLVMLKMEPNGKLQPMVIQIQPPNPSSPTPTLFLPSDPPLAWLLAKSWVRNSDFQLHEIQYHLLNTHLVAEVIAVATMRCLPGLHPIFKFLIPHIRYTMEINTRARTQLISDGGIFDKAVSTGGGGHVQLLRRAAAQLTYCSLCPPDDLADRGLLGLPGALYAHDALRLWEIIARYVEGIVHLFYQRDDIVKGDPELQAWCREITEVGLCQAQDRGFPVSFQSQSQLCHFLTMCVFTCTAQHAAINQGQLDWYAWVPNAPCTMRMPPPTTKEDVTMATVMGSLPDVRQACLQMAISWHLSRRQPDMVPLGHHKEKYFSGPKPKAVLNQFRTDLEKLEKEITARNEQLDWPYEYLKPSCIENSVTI
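Purified human 12hLO at 150 nM in 25 mM Hepes, 0.01% Triton X-100, pH 7.0, preincubated 15 min at room temperature with compound. Reaction started with 40 uM arachidonic acid, 30 min at room temperature. Hydroperoxide measured by Fe-xylenol orange, 573/405 nm absorbance ratio.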
Apoferritin bind = binds horse apoferritin like a general anesthetic | P02791 | apoferritin/1-aminoanthracene competitive binding, fluorescence | Potency, µM (series often up to 77.5 µM), for the others: top-dose activity change, negative = displacement, usual class: inhibitors | 350,000 compounds, 0.074% hits | AID 485281; further: on the % scale 0 is the no-effect control and ±100 the full control effect; nearly all actives have a fitted effect of over 20% in size
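Horse-spleen apoferritin (10 uM) was mixed with 50% saturated 1-aminoanthracene in PBS, exposed to compounds for 10 min at room temperature, and read for fluorescence (ex 380 nm, em 535 nm). Competitive displacement was fitted with a four-parameter Hill equation.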
Chronic BCR inh = chronic active BCR signaling inhibition; AID 493014; 340,000 compounds, 0.05% hits; Potency, µM (highest dose often 46.1 µM), for the others: top-dose activity change, negative = inhibition, usual class: inhibitors; ABC-DLBCL IkBa-CBG/CBR reporter, luminescence ratio, 4 h; active means well fitted inhibition curve with a large enough effect in the signal ratio, with a control signal flat, not every such curve was filed as active; inconclusive means small, poorly fitted or top-dose-only effect, or effect the other way, or a change in a side signal; the % refers to the signal ratio;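 further: plate controls were basal doxycycline-induced cells for no effect and cells given 10 µM MG132 for full effect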
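Concentration-response series (up to 46 uM) were applied to TMD8 dual-reporter cells for 4 h at 37C with doxycycline. Green/red ratio, after filter-overlap correction, defined %Activity; red signal alone was normalised to basal cells and zero luminescence.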
Active calls of the source: *; ? = inconclusive; . = no result shown; ! = not active in a repeat; [ ] = remark or other dose. Unless noted, the call rests on the fitted dose curve; in most records, active means well fitted curve in the direction sought with a large enough effect; inconclusive means small, poorly fitted or top-dose-only effect, or another doubt; inactive means no such curve, though single readings can be large; an effect the other way counts as inactive or inconclusive. Potency means the concentration at half of the fitted maximal effect.

SMILES | GRP78 ERSR act | 12-LOX inh | Apoferritin bind | Chronic BCR inh
COc1cccc(-c2nccc3c(=O)cc(N4CCOCC4)oc23)c1 | . | 45µM* | . | .
c1ccc(OCCCN2CCC(c3nc4ccccc4s3)CC2)cc1 | . | 0.71µM* | . | .
COc1ccc(Cc2c(-c3ccc(F)cc3)nc3c(C)cc(Br)cn23)c(C)c1 | 7% | 35µM* | . | .
COc1ccc(NC(=O)c2ccccc2SCc2ccc(C#N)cc2)cc1OC | . | 35µM* | . | .
CSc1ccccc1NC(=O)/C(=C/c1ccco1)c1ccccc1 | . | 50µM* | . | .
O=C(NCC(=O)N(Cc1ccsc1)C1CC1)c1ccccc1 | . | -4% | . | .
Cc1cc(Cl)ccc1NNC(=O)c1c(C)noc1C | -2% | 32µM* | -5% | -1%
CC1=C/C(=C(\c2ccc(O)c(C)c2)c2ccccc2S(=O)(=O)O)C=CC1=O | -4% | 6.3µM* | -1% | 0%
COc1cc(/C=C/C(=O)c2ccc3c(c2)OCO3)cc(OC)c1OC | 28µM* | . | . | ?
CN(C)S(=O)(=O)c1cccc(-n2sc3ccccc3c2=O)c1 | -9% | 1.8µM* | -14% | ?
COc1ccc(C(=O)NCCSCc2ccccc2)cc1OC | -2% | -26% | -12% | ?
CCCc1ccc(C(=O)CSc2nc(CN3CCOCC3)nc3ccccc23)cc1 | . | 3% | . | .
Cc1cc(/C=C(\C#N)c2cccc(C(F)(F)F)c2)c(C)n1C | . | 40µM* | . | .
CC1=C(C(=O)Nc2ccccc2)C(c2ccc(Cl)cc2)N2C(=O)CSC2=N1 (configuration not stated) | . | -6% | . | .
Cc1ccc(Cl)cc1NC(=O)Nc1cccc(-c2ccc(N3CCOCC3)nn2)c1 | . | 3% | . | .
O=C(NCc1ccc(NC(=O)C2CC2)cc1)c1ccc[n+]([O-])c1 | . | -17% | . | .
Cc1nc(SCC(=O)Nc2ccc(Cl)cc2)c(C#N)c2c1CCCC2 | . | 0% | . | .
CCCCOC(=O)COc1ccc2c(C)c(CCC)c(=O)oc2c1 | . | 15% | . | .
O=C1CCN(C(=O)Cc2c[nH]c3ccccc23)CCCC(C(=O)NCc2ccccc2)CCN1 (configuration not stated) | . | 1% | . | .
CC(C)n1c(CSCc2ccc(Cl)cc2Cl)n[nH]c1=S | -3% | 45µM* | ? | -6%
CCn1c(CNC(=O)COc2ccc(C(C)C)cc2)nnc1SCC(=O)Nc1cc(F)ccc1C | -4% | 22µM* | -24% | 0%
C/C(=N\Nc1ccc(C)c(Cl)c1)c1cccnc1 | 2% | 4.5µM* | ? | 4%
COC(=O)C(C)Oc1cc(OC(C)C(=O)OC)c2c(-c3ccccc3)cc(=O)oc2c1 (configuration not stated) | 32µM* | 29% | -9% | -7%
O=C(CCc1nc2sc3c(c2c(=O)[nH]1)CCCC3)N1CCCCC1 | . | 15% | . | .
Oc1cc(O)cc(C=Cc2ccc(O)c(O)c2)c1 | . | 3.1µM* | . | .
SMILES | GRP78 ERSR act | 12-LOX inh | Apoferritin bind | Chronic BCR inh
Cc1cc(NC(=O)CCn2cnc3c2c(=O)n(C)c(=O)n3C)ccc1Br | . | 7% | . | .
O=C(/C=C/c1ccc(Cl)cc1Cl)c1cc(Cl)ccc1O | . | -69% | . | .
COCCNC(=O)c1nc(-c2cccc3[nH]ccc23)no1 | . | -3% | . | .
COc1ccc(NC(=O)C2CC(=O)Nc3c(-c4ccc(OC)cc4)cnn32)cc1 (configuration not stated) | . | -8% | . | .
CCCN1C(=O)/C(=c2\sc3nc(=O)c(Cc4ccc(C)cc4)nn3c2=O)c2ccccc21 | -9% | 50µM* | -14% | 3%
N#C/C(=C\c1ccc(O)c([N+](=O)[O-])c1)c1nc2ccccc2s1 | 2% | 22µM* | ? | ?
CCOC(=O)c1cn(C)nc1S(=O)(=O)N1CCOCC1 | . | 11µM* | . | .
CCCc1ccc(C2C3=C(CC(C)(C)CC3=O)NC3=C2C(=O)c2ccccc23)cc1 (configuration not stated) | -3% | 25µM*! | ? | 12%
COc1ccc(OC)c(Nc2c3c(nc4ccccc24)CCC3)c1 | -9% | 0% | 5% | 16µM*
COCc1c(C(=O)N2CCC(C(=O)Nc3ccc4c(c3)OCO4)CC2)oc2ccccc12 | . | -1% | . | .
CCCCCCOc1ccc(CNc2cccc3ccccc23)cc1 | . | 4.5µM* | . | .
Cc1ccccc1NC(=S)NCCO | 1% | -2% | -2% | 0%
Cc1ccc(SCCNC(=S)Nc2ccc(F)cc2)cc1 | . | 50µM* | . | .
CC(C)(C)C(=O)NC[C@H]1O[C@H](Cc2cc(-c3ccc(F)cc3)on2)CC[C@@H]1O | . | 22%[176 µM] | . | .
CCOCC1(C)COc2ccc(C(=O)Nc3ccc(Cl)cc3)cc2N1 (configuration not stated) | . | -3%[176 µM] | . | .
Cc1ccc(NCc2ccc(O)c3ncccc23)cc1C | 0% | ? | -1% | ?
CCCNc1nc(NCc2ccccc2OC)c2cnn(C)c2n1 | . | 40µM* | -3% | .
